Source: PubChem BioAssay AID1159580 (chemical genetic matrix, 2015)
About 2,000 (36%) of roughly 5,500 compounds were called active. About 18% were inconclusive and are not listed. Cut-off read from the data, not from the text of the source: active = normalized growth mostly below about 0.91 (no sharp cut-off); inconclusive = no clear call, values can overlap the other calls; inactive = mostly above about 0.92. The list shows a part of the results.

Test: chemical genetic growth profiling, strain panel (AID 1159580);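 note: tested at 20 µM; growth read once vehicle control cultures reached saturation at 30 °C; 1 = growth at the plate median or of vehicle wells; lower values mean less growth of the strain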
Conditions: growth OD

Measured: normalized growth

COC(=O)C[C@H]1C(C)(C)C2(O)OC34CC2C(=O)[C@]1(C)C3CC[C@]1(C)C4=CC(=O)O[C@H]1c1ccoc1 (some centres not stated)
inactive: S. cerevisiae deletion strains, locus YJR043C, strain POL32, stronger effect = lower value 0.992 | S. cerevisiae deletion strains, locus YJR066W, strain TOR1, stronger effect = lower value 0.92 | S. cerevisiae deletion strains, locus YKL009W, strain mrt4, stronger effect = lower value 1.03 | S. cerevisiae deletion strains, locus YKL068W, stronger effect = lower value 1.01 | S. cerevisiae deletion strains, locus YKL085W, strain MDH1 (second series), stronger effect = lower value 1.02 | S. cerevisiae deletion strains, locus YKL085W, strain MDH1, stronger effect = lower value 1.02 | S. cerevisiae deletion strains, locus YKL160W, strain elf1, stronger effect = lower value 1.01 | S. cerevisiae deletion strains, locus YKL190W, strain CNB1, stronger effect = lower value 0.994 | S. cerevisiae deletion strains, locus YKR001C, strain vps1, stronger effect = lower value 1.01 | S. cerevisiae deletion strains, locus YKR026C, strain gcn3, stronger effect = lower value 0.991 | S. cerevisiae deletion strains, locus YKR091W, strain srl3, stronger effect = lower value 0.985 | S. cerevisiae deletion strains, locus YLL001W, strain dnm1, stronger effect = lower value 1.02 | S. cerevisiae deletion strains, locus YLL026W, stronger effect = lower value 0.998 | S. cerevisiae deletion strains, locus YLL041C, strain sdh2, stronger effect = lower value 0.979 | S. cerevisiae deletion strains, locus YLR027C, strain aat2, stronger effect = lower value 1 | S. cerevisiae deletion strains, locus YLR039C, strain RIC1, stronger effect = lower value 1.05 | S. cerevisiae deletion strains, locus YLR058C, strain SHM2, stronger effect = lower value 1 | S. cerevisiae deletion strains, locus YLR102C, strain apc9, stronger effect = lower value 1.01 | S. cerevisiae deletion strains, locus YLR113W, strain HOG1, stronger effect = lower value 1.01 | S. cerevisiae deletion strains, locus YLR221C, strain rsa3, stronger effect = lower value 0.991 | S. cerevisiae deletion strains, locus YLR258W, strain gsy2, stronger effect = lower value 0.989 | S. cerevisiae deletion strains, locus YLR262C, strain YPT6 (second series), stronger effect = lower value 1 | S. cerevisiae deletion strains, locus YLR262C, strain YPT6, stronger effect = lower value 1.08 | S. cerevisiae deletion strains, locus YLR268W, strain sec22, stronger effect = lower value 0.998 | S. cerevisiae deletion strains, locus YLR320W, strain mms22, stronger effect = lower value 0.989 | S. cerevisiae deletion strains, locus YLR342W, strain FKS1, stronger effect = lower value 0.977 | S. cerevisiae deletion strains, locus YLR357W, strain rsc2, stronger effect = lower value 0.999 | S. cerevisiae deletion strains, locus YLR370C, strain arc18, stronger effect = lower value 0.967 | S. cerevisiae deletion strains, locus YLR371W, strain rom2, stronger effect = lower value 0.998 | S. cerevisiae deletion strains, locus YLR384C, strain iki3, stronger effect = lower value 0.975 | S. cerevisiae deletion strains, locus YLR418C, strain cdc73, stronger effect = lower value 1.03 | S. cerevisiae deletion strains, locus YML016C, strain PPZ1, stronger effect = lower value 1 | S. cerevisiae deletion strains, locus YML032C, strain rad52, stronger effect = lower value 1.01 | S. cerevisiae deletion strains, locus YML120C, strain ndi1, stronger effect = lower value 0.981 | S. cerevisiae deletion strains, locus YML124C, strain tub3, stronger effect = lower value 1.01 | S. cerevisiae deletion strains, locus YMR058W, strain fet3, stronger effect = lower value 0.999 | S. cerevisiae deletion strains, locus YMR078C, strain ctf18, stronger effect = lower value 1.01 | S. cerevisiae deletion strains, locus YMR125W, strain sto1, stronger effect = lower value 0.982 | S. cerevisiae deletion strains, locus YMR129W, stronger effect = lower value 0.994 | S. cerevisiae deletion strains, locus YMR205C, strain PFK2, stronger effect = lower value 1.01 | S. cerevisiae deletion strains, locus YMR223W, strain ubp8, stronger effect = lower value 1.01 | S. cerevisiae deletion strains, locus YMR231W, strain pep5, stronger effect = lower value 0.957 | S. cerevisiae deletion strains, locus YMR307W, strain GAS1, stronger effect = lower value 0.93 | S. cerevisiae deletion strains, locus YNL067W, strain RPL9B, stronger effect = lower value 1 | S. cerevisiae deletion strains, locus YNL071W, strain lat1, stronger effect = lower value 0.989 | S. cerevisiae deletion strains, locus YNL153C, strain GIM3, stronger effect = lower value 1.01 | S. cerevisiae deletion strains, locus YNL183C, strain NPR1, stronger effect = lower value 0.931 | S. cerevisiae deletion strains, locus YNL209W, strain ssb2, stronger effect = lower value 0.984 | S. cerevisiae deletion strains, locus YNL233W, strain BNI4, stronger effect = lower value 0.985 | S. cerevisiae deletion strains, locus YNL248C, strain rpa49, stronger effect = lower value 1 | S. cerevisiae deletion strains, locus YNL250W, strain rad50, stronger effect = lower value 1.01 | S. cerevisiae deletion strains, locus YNL271C, strain bni1, stronger effect = lower value 1.01 | S. cerevisiae deletion strains, locus YNL298W, strain CLA4, stronger effect = lower value 1 | S. cerevisiae deletion strains, locus YNL307C, strain MCK1, stronger effect = lower value 1 | S. cerevisiae deletion strains, locus YNL322C, strain KRE1 (second series), stronger effect = lower value 0.981 | S. cerevisiae deletion strains, locus YNR049C, strain mso1, stronger effect = lower value 0.988 | S. cerevisiae deletion strains, locus YNR052C, strain pop2, stronger effect = lower value 1.01 | S. cerevisiae deletion strains, locus YOL006C, strain TOP1, stronger effect = lower value 1.01 | S. cerevisiae deletion strains, locus YOL012C, strain htz1 0.65 | S. cerevisiae deletion strains, locus YOL147C, strain pex11, stronger effect = lower value 1.01 | S. cerevisiae deletion strains, locus YOR001W, strain rrp6, stronger effect = lower value 0.953 | S. cerevisiae deletion strains, locus YOR061W, strain CKA2, stronger effect = lower value 1.01 | S. cerevisiae deletion strains, locus YOR069W, strain VPS5, stronger effect = lower value 0.997 | S. cerevisiae deletion strains, locus YOR070C, strain gyp1, stronger effect = lower value 0.992 | S. cerevisiae deletion strains, locus YOR080W, strain dia2, stronger effect = lower value 0.988 | S. cerevisiae deletion strains, locus YOR083W, strain WHI5, stronger effect = lower value 1.02 | S. cerevisiae deletion strains, locus YOR106W, strain vam3, stronger effect = lower value 1.03 | S. cerevisiae deletion strains, locus YOR136W, strain idh2, stronger effect = lower value 1.01 | S. cerevisiae deletion strains, locus YOR144C, strain elg1, stronger effect = lower value 1.02 | S. cerevisiae deletion strains, locus YOR184W, strain ser1, stronger effect = lower value 0.996 | S. cerevisiae deletion strains, locus YOR231W, strain MKK1, stronger effect = lower value 1.01 | S. cerevisiae deletion strains, locus YOR265W, strain rbl2, stronger effect = lower value 0.984 | S. cerevisiae deletion strains, locus YOR270C, strain vph1, stronger effect = lower value 0.98 | S. cerevisiae deletion strains, locus YOR290C, strain snf2, stronger effect = lower value 0.97 | S. cerevisiae deletion strains, locus YOR316C, strain cot1, stronger effect = lower value 1.02 | S. cerevisiae deletion strains, locus YPL051W, strain arl3, stronger effect = lower value 1.01 | S. cerevisiae deletion strains, locus YPL078C, strain atp4, stronger effect = lower value 1.01 | S. cerevisiae deletion strains, locus YPL106C, strain sse1, stronger effect = lower value 0.969 | S. cerevisiae deletion strains, locus YPL240C, strain hsp82, stronger effect = lower value 0.988 | S. cerevisiae deletion strains, locus YPL241C, strain CIN2, stronger effect = lower value 1 | S. cerevisiae deletion strains, locus YPL256C, strain CLN2, stronger effect = lower value 0.942 | S. cerevisiae deletion strains, locus YPR119W, strain clb2, stronger effect = lower value 1.01 | S. cerevisiae deletion strains, locus YPR141C, strain kar3, stronger effect = lower value 1.01 | S. cerevisiae deletion strains, locus YPR163C, strain tif3, stronger effect = lower value 1.01 | S. cerevisiae deletion strains, locus YPR167C, strain met16, stronger effect = lower value 1.01 | S. cerevisiae deletion strains, strain wtn01, stronger effect = lower value 1 | S. cerevisiae strains, strain wild type, stronger effect = lower value 0.996
